Measured values: PubChem BioAssay AID624305 (National Center for Advancing Translational Sciences (NCATS), 2012)
Results filed as inconclusive are left out. A number with no mark means an inactive call. Calls of active or inactive are those of the source. Calls follow the shape of the dose curve; as a rule, active = well fitted activation curve with a large enough effect; inconclusive = small, poorly fitted or top-dose-only effect; inactive = no such curve, though single readings can be large or run the other way.

Assay: qHTS assay for re-activators of p53 using a Luc reporter: Hit Validation; also: nearly all actives have a fitted effect of over 75% in size; as to activation: 0% is about no effect
Settings: p53-responsive luciferase reporter cells, luminescence; series mostly up to 46.1 µM; activation: at the top concentration
Source text: The p53 tumor suppressor plays a key role in suppression of tumorigenesis and in human carcinogenesis. It is frequently found inactivated in human cancers, mainly by point mutation. These point mutations are found in a wide variety of human cancers and a majority of them affect the DNA binding domain of the protein. The point mutations either alter native p53 conformation or abolish DNA contact. Additionally, cancer cells with p53 mutations are more resistant to chemo-radiation therapies.
In order to find activators to reactivate this important protein, a cell-based screen for p53-dependent luciferase-reporter expression was developed. A p53-null H1299 lung cancer cell line was stably co-transfected with a temperature sensitive p53 mutant, p53-A138V, and a p53-responsive BP100-luciferase reporter. This cell model has previously been characterized in a gene chip profiling experiment for p53 activation. By lowering the culture temperature from 37 deg C (mutant p53 conformation) to 32 deg C (w.t. p53 conformation), a 30-60 fold increase in activation of luciferase activity is observed. At assay temperate, 37 deg C, basal reporter expression is very low and after the addition of detection reagent, a luminescent read-out is carried out. This is the hit validation assay, confirming the hits identified from the primary screen.
NIH Chemical Genomics Center [NCGC]
NIH Molecular Libraries Probe Production Centers Network [MLPCN]
Assay Provider (PI): Yi Sung, University of Michigan at Ann Arbor
5ul of 1000 cells per well are dispensed in all wells except column 4, into white solid-bottom TC-treated Kalypsys plates. The cells are kept in Opti-MEM and supplemented with 10% FBS and dispensed using a Multidrop (Thermo). Then using the Kalypsys pin-tool, 23nl of compounds are pinned. The compounds are starting concentration at 10mM, with 1:5 dilution, 4 points, and the control compound nocodazole is pinned in column 1 at 25mM, 1:3 dilution, in duplicate, 25mM nocodazole is pinned in column 2. Please note, all concentrations are working concentrations. 5ul of 1pM purified luciferase enzyme is dispensed using the Kalypsys dispenser in column 4. Plates are incubated for 24 hrs at 37 deg C, 5% CO2, and 95% humidity. Then 4ul of the detection reagent Amplite (ABD Bioquest) is added using the Kalypsys dispenser. Plates are incubated for 10 min at ambient room temperature and are then read on the ViewLux (Perkin Elmer) using a clear filter for a luminescent read-out.
Potency is read from the fitted curve at half-maximal effect.

| SMILES | activation | Potency |
| --- | --- | --- |
| Cc1cc(N2C(=O)C3CCCN3C2c2sccc2C)no1 (stereo unspecified) | -20.3% [at 46.1 µM, H1299 line expressing heat-sensitive Ala138Val p53] |  |
| O=C(N/N=C/c1c(O)n(Cc2ccccc2)c(=O)[nH]c1=O)c1ccccc1 | -38.5% [at 9.22 µM] |  |
| O=C(c1cc2c(s1)CCCC2)N1CCC2(CC1)OCCO2 | 33.3% |  |
| COC(=O)C1=C(c2cccc(C#N)c2)C[C@@H]2CC[C@H]1N2C(=O)NC1CC1 | 16.7% [at 46.1 µM, H1299 line expressing heat-sensitive Ala138Val p53] |  |
| COC(=O)C1=C(c2ccc(F)cc2OCc2ccccc2)C[C@@H]2CC[C@H]1N2C(=O)NCCOc1ccc(OC)cc1 | -22.9% |  |
| COc1ccc(NC(=O)C2C3CCC(O3)C2C(=O)O)c(OC)c1 (stereo unspecified) | 2.6% |  |
| N=C1c2ccccc2CN1CC(=O)c1ccccc1 |  | 20.6 µM (active) |
| O=C(N/N=C/c1c(O)n(C2CC2)c(=S)[nH]c1=O)c1ccccc1 | -9.38% |  |
| COc1ccc(CN2CCNCC2)cc1 | 19.8% |  |
| Nc1c(C(=O)NCc2ccco2)c2nc3ccccc3nc2n1Cc1ccc(F)cc1 | -6.25% [at 46.1 µM, H1299 line expressing heat-sensitive Ala138Val p53] |  |
| Nc1ccccc1N=Cc1c(O)n(CCC2=CCCCC2)c(=O)[nH]c1=O | 12.5% |  |
